Screening data from PubChem.
PERK inh – human PERK inhibition, primary cell-based screen; inhibition, % at 5.6 µM; CHO PERK-DD fusion, SEAP luminescence translation reporter; Q9NZJ5; 220,000 compounds, 0.17% hits;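 active = inhibition above the mean inhibition of all tested compounds plus 3 SD, set separately per screening campaign, cut at about 2.9% in these data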;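 also: PERK kinase domain activated by AP20187 dimerizer at 100 nM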
eIF4H inh – inhibitors of RNA binding by human eIF4H. Q15056. inhibition, % at 35 µM. 290,000 compounds, 0.94% hits. AID 2012. eIF4H fluorescence polarization binding assay;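 also: calls also rest on retests at 20 µM and on dose response follow-up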
PABP polyA inh – PABP-poly(A) binding inhibition; P11940; PABP-poly(A) RNA binding, fluorescence polarization; 290,000 compounds, 1% hits; calls only at 35 µM;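 also: calls also rest on retests at 20 µM and on dose response follow-up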
eIF4E-4G inh – blocks eIF4E binding to eIF4G; 220,000 compounds, 0.37% hits; TR-FRET eIF4E-eIF4GI(517-606) binding, 2 h; inhibition, % at 21.7 µM; P63073+Q04637;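 active = inhibition above about 30%, limit read from the data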
MLLE-PAM2 inh – blocks PAM2 peptide binding to the PABP1 MLLE domain; P11940; GST-MLLE / FITC-PAM2 fluorescence polarization; inhibition, % at 20 µM; 360,000 compounds, 0.36% hits; in the data active = inhibition above about 35%, passing the limit was not always enough
A number is an active result; n = inactive; u = inconclusive; x = not tested or not shown; + = active, no number. Most compounds without a hit are left out; they make up all but 1.6% or so of the library. Unless noted, no rule for the calls is given here.

SMILES	PERK inh	eIF4H inh	PABP polyA inh	eIF4E-4G inh	MLLE-PAM2 inh
CC1(C(=O)NC2CCCCCC2)CCN1C(=O)C1(c2ccccc2)CC1 (centres undefined)	x	x	x	x	n
O=C(O)CSc1c2ccccc2cc2ccccc12	x	n	n	x	38
CCOC(=O)N1CCC(NC(=O)C2CCCN(S(=O)(=O)c3ccc4c(c3)oc(=O)n4C)C2)CC1 (centres undefined)	n	n	n	n	n
COc1ccc(/C=C/C(=O)c2c(O)cc(C)oc2=O)c(OC)c1	n	u	+	n	n
O=C(NC1(C(F)(F)F)NC(=O)N(Cc2ccco2)C1=O)c1cccs1 (centres undefined)	n	92.2	+	n	n
CC(=O)Nc1ccc2ccccc2c1	n	n	n	n	n
COc1ccc(CCN(C)C(=O)/C=C/c2c(Cl)nc3ccccn23)cc1OC	n	n	n	n	n
C/C(CC(=O)Nc1ccc([N+](=O)[O-])cc1)=N\NC(=O)c1ccccc1O	x	82	n	x	n
COc1ccc2c(c1)c1ncn(CCN3CCCC3)c(=O)c1n2C	n	n	n	n	n
CC(=O)Nc1ccc(S(=O)(=O)NCC(=O)N2CCN(S(=O)(=O)c3cccs3)CC2)cc1	x	x	x	x	43.2
Cc1cccc(NC(=O)c2cnc3ccccn3c2=O)c1	3.1	n	n	n	n
Fc1cccc(-c2csc(-c3ccno3)n2)c1	n	n	n	n	n
CCc1ccc2[nH]c3nc(N/N=C/c4ccc(O)cc4O)nnc3c2c1	x	n	n	x	n
C=CCNC(=O)c1ccc(CN2CCC(Cc3ccccc3)CC2)cc1	x	94.8	+	x	n
Cc1cc(=O)[nH]c(NCc2ccc(Cl)cc2)n1	x	n	n	x	n
Nc1cc(N)nc(SCC(=O)NCc2ccc3c(c2)OCO3)n1	x	x	x	x	n
Nc1cccc2cnccc12	n	87.9	n	n	n
Fc1ccc(C[n+]2csc3ccccc32)cc1	n	n	n	n	41.5
Cc1ccc(S(=O)(=O)N(C)C)cc1-n1c(SCC(=O)N(C)C)nc2ccccc2c1=O	n	52	+	n	n
CC1(C)OC(=O)C(=C2CCCN2)C(=O)O1	n	+	+	n	n
Cc1nnc(SCc2ccc(CSc3nnc(C)c(=O)[nH]3)cc2)[nH]c1=O	n	n	u	n	n
COc1ccccc1NC(=O)Cc1csc(NC(=S)Nc2ccccc2)n1	n	n	n	n	41.0
Cn1cc(-c2ccno2)c(C(=O)O)n1	n	n	n	n	n
C[C@@H]1CCCCO[C@H](CN(C)Cc2ccc(C(=O)O)cc2)[C@H](C)CN([C@@H](C)CO)C(=O)c2cc(NC(=O)Nc3ccc(C(F)(F)F)cc3)ccc2O1	x	x	x	x	n
COc1ccc(S(=O)(=O)N2CCN(C(=O)CCSc3ccccc3)CC2)cc1	x	x	x	x	n
SMILES	PERK inh	eIF4H inh	PABP polyA inh	eIF4E-4G inh	MLLE-PAM2 inh
CC(C)CCCCCCCCCCCCC(=O)NCC(=O)NC1C(C)OC(Nc2ncnc3nc[nH]c23)C(O)C1O (centres undefined)	x	x	x	x	n
COc1ccc(S(=O)(=O)Nc2ccc(O)c3ccccc23)cc1	n	n	n	n	38
O=C(O)c1ccccc1CSc1nnc2c(n1)[nH]c1ccccc12	3.1	n	n	n	n
O=C(O)C1C2C=CC(C2)C1C(=O)NCCCN1CCOCC1 (centres undefined)	3.0	n	n	n	n
COc1ccc(CN(CC(=O)NCc2ccccc2)C(=O)c2csnn2)cc1	n	n	n	n	n
Cc1nnc(NC(=O)CSc2nnc3ncccn23)s1	x	n	n	x	n
CCOc1ccc2[nH]c(SCC(=O)OC)c([N+](=O)[O-])c2c1	n	54.4	+	n	53.9
COc1ccc(C(=O)NC(=S)Nc2ccc(S(=O)(=O)Nc3cc(OC)nc(OC)n3)cc2)cc1	x	n	n	x	n
CCC(=NCCc1ccc(OC)c(OC)c1)C1=C(O)CC(C)(C)CC1=O	n	+	n	n	n
